Bioassay records deposited in PubChem by Broad Institute.
This is one part of a sample in which hits are shown more often than they occur.
Tgondii IFNg = T. gondii growth inhibition with IFN-gamma, primary screen, cell-based; Toxoplasma gondii growth in IFN-gamma-treated host cells; hits give low values; activity change, negative = inhibition, % (concentration not given with the values); actives 3.8% (n = 69,000); AID 1259416, 2018; in the data active = activity change below about -70%, passing the limit was not always enough;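 note: host cells are HeLa cells infected with Toxoplasma gondii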
Starred values were filed as active, the others as inactive; ! = repeats disagree.

What do the screens show for `CCOc1ccc(NC(=O)Cn2ncc3c(N4CCCC4)ncnc32)cc1`?
Tgondii IFNg: 42

How did CCOC(=O)c1ccc(NC(=O)Nc2ccc(-c3nc(-c4ccccc4)co3)cc2)cc1 do in these assays?
Tgondii IFNg: 15

Results for CCC(=O)n1nc(-c2ccc(C)cc2)nc1N ?
Tgondii IFNg: 3

What do the screens show for `N#Cc1cccc(-c2ccc(C3[C@@H]4CN(C(=O)Nc5ccc(C(F)(F)F)cc5)C[C@H]3N4)cc2)c1` (some centres undefined)?
Tgondii IFNg: -73*!

What do the screens show for `COc1ccc([C@H]2CC=CC[C@H](C)Oc3ccccc3C(=O)N(C)[C@@H](C(C)C)C(=O)N2)c(OC)c1` (mixture of isomers)?
Tgondii IFNg: -11

Results for COc1ccc(S(=O)(=O)Nc2ccc3c(c2)C(=O)N([C@H](C)CO)C[C@H](C)[C@@H](CN(C)S(=O)(=O)c2ccc(Cl)cc2)OCCCC[C@H](C)O3)cc1 ?
Tgondii IFNg: -113*

How did COc1ncc(C(=O)NC(Cc2ccccc2)c2ccc3c(c2)OCCO3)cn1 (centres undefined) do in these assays?
Tgondii IFNg: 67

What do the screens show for `Cc1cc(C)c2cc(C)c(SCC(=O)Nc3nc(C)cs3)nc2c1`?
Tgondii IFNg: -58

What do the screens show for `CCOc1ccc(C2c3[nH]c4ccccc4c3CCN2C(=O)c2cccc(F)c2)cc1` (centres undefined)?
Tgondii IFNg: -113*

How did Cc1cc2nc3ccccc3c(=O)n2c(SCc2ccc(Cl)cc2Cl)n1 do in these assays?
Tgondii IFNg: 4

What do the screens show for `Cc1ccc(CN2C[C@@H]3C(CC(=O)NCc4ccco4)[C@@H]3C2)o1` (some centres undefined)?
Tgondii IFNg: -39

Results for O=C(NCCc1csc(-c2ccc(F)cc2)n1)C1CCCC1 ?
Tgondii IFNg: 17

What do the screens show for `CCCCC(=O)Nc1ccc(NC(=O)Cc2cnc[nH]2)cc1`?
Tgondii IFNg: 1

What do the screens show for `COc1ccc(-n2c(=O)c(C(=O)Nc3ccc(F)c(F)c3)c(O)c3cccnc32)cc1`?
Tgondii IFNg: -25

How did O=C(NCCc1csc(-c2ccccc2)n1)C1CCN(S(=O)(=O)c2ccc(Cl)s2)CC1 do in these assays?
Tgondii IFNg: -36

How did N#Cc1nc(-c2ccc(C(F)(F)F)cc2)oc1N do in these assays?
Tgondii IFNg: -96*

Results for COc1ccc(-c2nc3c(s2)CN(S(=O)(=O)c2ccc(C)c(C)c2)CC3)cc1 ?
Tgondii IFNg: -103*

Results for NC(=O)c1ccc(I)c([N+](=O)[O-])c1 ?
Tgondii IFNg: 20

Results for COc1ccc(-n2c(SCC#N)nnc2-c2cccnc2)cc1 ?
Tgondii IFNg: -46

How did Cc1ncc(CN2CCC3(CC2)CNC(=O)C3)cn1 do in these assays?
Tgondii IFNg: 37

What do the screens show for `COc1ccc(-c2nc(N3CCN(c4cccc(C(F)(F)F)c4)CC3)c3ccccc3n2)cc1`?
Tgondii IFNg: 6

Results for Cc1nc(C(F)(F)F)nc(-c2ccccc2CO)c1C ?
Tgondii IFNg: -2

Results for Cc1ccc(-c2coc(-c3ccc(NC(=O)C4CCCCC4)cc3)n2)c(C)c1 ?
Tgondii IFNg: -53

Results for Cc1cc(C)n(Cc2nc(-c3ccc(NC(=O)COc4ccccc4)cc3)oc2C)n1 ?
Tgondii IFNg: -2

How did CCOC(=O)c1c(NC(=O)CSc2nc(C)cc(C)n2)sc2c1CCC2 do in these assays?
Tgondii IFNg: -44

What do the screens show for `COc1ccc(-c2[nH]c3ncccc3c2CN2CCC(O)(c3ccccc3C)CC2)cc1`?
Tgondii IFNg: -98*

What do the screens show for `Cc1[nH]n2c(=O)cc(CSc3nnnn3-c3ccccc3)nc2c1-c1ccc(F)cc1`?
Tgondii IFNg: -93*

What do the screens show for `Cc1nc(-c2ccc(Cl)cc2)sc1CCNC(=O)c1ccccc1F`?
Tgondii IFNg: -34

What do the screens show for `COc1ccc(S(=O)(=O)N2CCCN(S(=O)(=O)c3ccc(OC)c(OC)c3)CC2)cc1OC`?
Tgondii IFNg: -6

What do the screens show for `Cc1cc(C(=O)N2CCOc3c(O)cc(-c4ccccc4C)cc3C2)no1`?
Tgondii IFNg: -63

How did Cc1cc(C)n(Cc2nc(-c3ccc(NC(=O)Cc4ccccc4C)cc3)oc2C)n1 do in these assays?
Tgondii IFNg: 41

What do the screens show for `Cc1ccc(CN2CCN(Cc3cnc(C)[nH]3)CC2=O)cc1`?
Tgondii IFNg: 1

How did Cc1ccccc1S(=O)(=O)N1C[C@@H]2N[C@H](C1)C2c1ccc(-c2cccc(C#N)c2)cc1 (some centres undefined) do in these assays?
Tgondii IFNg: -71*!

What do the screens show for `Cc1ccc2[nH]c3c(c2c1)CCOc1ccccc1-3`?
Tgondii IFNg: 21

What do the screens show for `C[C@H](CO)N1C[C@H](C)[C@@H](CN(C)C(=O)C2CCCCC2)OCCCC[C@H](C)Oc2ccc(NS(=O)(=O)c3ccccc3)cc2C1=O`?
Tgondii IFNg: -78*

Results for COc1ccc2[nH]cc(C3N4CC5(C)CN3CC(C)(C4)C5=O)c2c1 (centres undefined) ?
Tgondii IFNg: 11

Results for Cc1ccccc1CNC(=O)c1nc(N2CCOCC2)c2ccccc2n1 ?
Tgondii IFNg: -35

Results for Cc1ccc(NC(=O)CN2C(=O)CCc3cc(S(=O)(=O)N4CCCCC4)ccc32)cc1 ?
Tgondii IFNg: 3

What do the screens show for `CCOc1ccccc1N1CCN(C(=O)c2csc(C(=O)NC3CC3)n2)CC1`?
Tgondii IFNg: -21

What do the screens show for `CCC(=O)Nc1ccc2c(c1)CCC(=O)N2CC(C)C`?
Tgondii IFNg: 13

How did CN(C)Cc1cc(=O)n2c(n1)CN(S(=O)(=O)C1CC1)CCC2 do in these assays?
Tgondii IFNg: -7

What do the screens show for `Cc1cnc(C(=O)N2Cc3cnn(Cc4ccc(F)cc4)c3C2)cn1`?
Tgondii IFNg: -2

What do the screens show for `Cc1ccc(F)c(C(=O)N2CCNCC2C(=O)N2CCN(C)CC2)c1Cl` (centres undefined)?
Tgondii IFNg: -2

Results for Cc1ccc(-c2nnc(-c3nc(NCCCN4CCc5ccccc5C4)c4ccccc4n3)o2)cc1 ?
Tgondii IFNg: -118*

What do the screens show for `C#C[C@]1(O)CC[C@H]2[C@@H]3CCC4=CC(=O)CC[C@@H]4[C@H]3CC[C@@]21C`?
Tgondii IFNg: -68

How did CCOc1ccc2c(c1)C(c1ccc(F)cc1)=NNC(c1ccc(Cl)cc1)=N2 do in these assays?
Tgondii IFNg: -34

Results for Cc1cnc(N2CC[C@H]3CN(Cc4cccnc4)S(=O)(=O)[C@@H]3CC2)nc1 ?
Tgondii IFNg: -4

How did Cc1ccc(-c2nc(C)c(CCNC(=O)C(=O)Nc3ccc4c(c3)OCCO4)s2)cc1 do in these assays?
Tgondii IFNg: -38

What do the screens show for `Cc1ccc(C)c(NC(=O)c2nc(Nc3ccccc3)c3ccccc3n2)c1`?
Tgondii IFNg: -61

Results for COc1ccc(SCC(O)CNCc2ccc(Cl)cc2)cc1 (centres undefined) ?
Tgondii IFNg: -80*

What do the screens show for `COc1cc(N2C[C@@H]3[C@@H]4CC[C@@H](C4)[C@@H]3C2)nc(N)n1`?
Tgondii IFNg: 8

How did Cc1ccc(C)c(-c2coc(-c3ccc(NC(=O)c4cccs4)cc3)n2)c1 do in these assays?
Tgondii IFNg: 26

How did COc1cccc(-c2ccc3c(c2)O[C@@H](CN(C)Cc2cccnc2)[C@H](C)CN([C@H](C)CO)S3(=O)=O)c1 do in these assays?
Tgondii IFNg: -64

Results for Cc1ncc(CN2CCSCC2)c(CO)c1O ?
Tgondii IFNg: -76*

What do the screens show for `CCCCNC(=O)c1nc(Nc2cccc(C)c2)c2ccccc2n1`?
Tgondii IFNg: -57

How did C[C@H](CO)N1C[C@H](C)[C@H](CN(C)Cc2cccc(C(F)(F)F)c2)OCc2cnnn2CCCC1=O do in these assays?
Tgondii IFNg: 179
